Screens from PubChem BioAssay.
The full list was thinned out, with hits kept by preference.
Tg IFNy HTS = T. gondii growth inhibition under IFN-gamma | AID 1259416 | hit rate 3.8% among 69,000 | activity change, negative = inhibition, % (no concentration beside the values) | Toxoplasma gondii growth in IFN-gamma-treated host cells; stronger effect = lower value; in the data active = activity change below about -70%, passing the limit was not always enough;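 also: host cells are HeLa cells infected with Toxoplasma gondii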
A number is an active result; n = inactive; ! = not active in a repeat.

SMILES	Tg IFNy HTS
Cc1cnn(Cc2nc(-c3ccc(NC(=O)c4cc(C)on4)cc3)oc2C)c1	-95
COc1cccc(C2(O)CCSc3ccccc32)c1 (centres undefined)	n
Cc1cc(C)n(CCC2CC(=O)Nc3c2ccc(N2CCCC2)c3C)n1 (centres undefined)	n
CCCSc1ccc2nc(NC(=O)OC)[nH]c2c1	-78.0!
CCOc1ccc(C(=O)N2C[C@H]3C[C@H](O)[C@H](O)C[C@H]3C2)o1	n
Cc1nc(C)c(OCc2nc(CCc3ccccc3)no2)c(C)n1	n
CN(C)c1nc2c(cc1C(=O)N1CCCC1)CCN(Cc1ccccc1)CC2	n
CCn1nc(C)cc1C(=O)N1CCC2OCCCC2(COC(C)C)C1 (centres undefined)	n
CN(C)S(=O)(=O)N1CC2CCC1C2Oc1ccccn1 (centres undefined)	n
CC(C)CNC(=O)c1cc(-c2ccn(CC3CC3)n2)n2ccccc12	n
O=C(Nc1ccc(Cl)cc1)Nc1ccc(Cl)c(C(F)(F)F)c1	-77
Cc1ccc2c(c1)CN(C(=O)c1ccc(Cn3nc(C)cc3C)cc1)CC(C)O2 (centres undefined)	n
COc1ccc(-n2c(=O)c(C(=O)Nc3ccc(F)cc3Cl)c(O)c3cccnc32)cc1	n
COc1ccc(-c2nc(C)c(CCNC(=O)C(=O)Nc3c(C)cccc3C)s2)cc1OC	n
Cc1ccc(S(=O)(=O)N(C)c2cncc(C(=O)N3CCN(c4cccc(C)c4C)CC3)c2)cc1	n
O=C(CCCCCN1C(=O)c2cccc3cccc(c23)C1=O)NO	-84
O=C(c1csc(-c2ccc(N3CCSCC3)nc2)n1)N1CCC2(CC1)OCCO2	n
O=C(c1ccccc1)N1CCC2(CC1)Nc1ccc(Cl)cc1-n1cccc12	n
Cc1ccccc1C(=O)NN1C(=O)c2ccccc2C1=O	n
Cc1noc(C)c1NC(=O)Nc1ccc2c(c1)C(=O)N([C@@H](C)CO)C[C@H](C)[C@@H](CN(C)S(=O)(=O)c1cccs1)OCCCC[C@@H](C)O2	n
O=C(O)c1ccc(OCc2ccccc2)cc1	n
Fc1ccc(-n2cc(CCCCN3CCC4(CC3)OCc3ccccc34)c3ccccc32)cc1	-75.9
COc1ccc2c3c([nH]c2c1)[C@@H](CO)N(S(C)(=O)=O)CC31CN(CC2CCOCC2)C1	n
CC[C@@]1(O)C(=O)OCc2c1cc1n(c2=O)Cc2cc3cc(O)ccc3nc2-1	-89.6
Cc1oc(-c2cccc(Cl)c2)nc1CN1CCN(C(=O)NC2CCCC2)CC1	n
SMILES	Tg IFNy HTS
Cc1[nH]n(-c2ccccc2)c(=O)c1N=Nc1c(C)n(C)n(-c2ccccc2)c1=O	-92.5
C[C@@H]1CCCCO[C@@H](CN(C)S(=O)(=O)c2ccccc2)[C@H](C)CN([C@@H](C)CO)C(=O)c2cc(NC(=O)Nc3ccc4c(c3)OCO4)ccc2O1	n
COc1ccc(CNc2nc(-c3ccc(OC)cc3)nc3ccccc23)cc1	n
OC1(C(F)(F)F)CC(c2ccc3c(c2)Nc2ccccc2S3)=NN1 (centres undefined)	n
O=S(=O)(c1ccc(F)cc1)N1CCC(c2cc3ncccc3[nH]2)CC1	n
O=C(c1ccccc1Cl)N1CCN(S(=O)(=O)c2cc3c4c(c2)CCC(=O)N4CCC3)CC1	n
CCOC(=O)c1ccc(Nc2nc3nonc3nc2NCc2ccco2)cc1	-101.6
COc1ccc(C(=O)N2CCCC(O)(CN(C)C)C2)c(OC)n1 (centres undefined)	n
C[C@H](CO)N1C[C@H](C)[C@H](CN(C)S(=O)(=O)c2cn(C)cn2)Oc2cc(C#Cc3cccc(F)c3)ccc2S1(=O)=O	-93
Cc1ccc(N2CCCC2=O)cc1S(=O)(=O)Nc1ccc(N2CCCC2=O)cc1	-91
C[C@@H]1CCCCO[C@H](CN(C)CC2CC2)[C@H](C)CN([C@H](C)CO)C(=O)c2cc(NC(=O)c3ccccc3)ccc2O1	n
Cc1nnsc1CNC(=O)Cc1c(C)nn(-c2ccccc2)c1C	n
Cc1nccc([C@H]2C[C@H]3CCN(S(C)(=O)=O)C[C@@H]3O2)n1	n
COc1nc(C)c(C(=O)N2CCN3CCN(C)C(=O)C3C2)s1 (centres undefined)	n
CCn1c(CC2CCN(Cc3ccncc3Cl)CC2)n[nH]c1=O	n
N#Cc1ccc(N2CC3(CCN(C(=O)c4cnccn4)C3)CC2=O)cc1 (centres undefined)	n
COc1ccccc1OC1CN(C(=O)c2cnn3c2CCCC3)C1	n
Clc1ccc(CNc2nc(SCc3ccccc3Cl)nc3ccccc23)cc1	n
Cc1nc2sccn2c1C(=O)NCC1(Cn2cccn2)CC1	n
Cc1nc2ccccn2c1CC(=O)N1CCc2nc(-c3cncnc3)sc2C1	n
Fc1ccc(C2CCNCC2COc2ccc3c(c2)OCO3)cc1 (centres undefined)	-75.2
OC1(C(F)(F)F)CC(/C=C/c2ccc3c(c2)OCO3)=NN1 (centres undefined)	-86.4
C[C@H]1[C@@H](O)O[C@@H]2O[C@@]3(C)CC[C@H]4[C@H](C)CC[C@@H]1[C@@]24OO3	-94.3
COc1cc(OC)c(NC(=O)NCC(c2cccnc2)c2c[nH]c3ccccc23)cc1Cl (centres undefined)	n
CC(C)N(CC1CCC(=O)N1)C(=O)c1cn(C)c2ccccc12 (centres undefined)	n
SMILES	Tg IFNy HTS
C=CCN1CCN(C(C)C)C(=O)C12CCN(C(=O)c1cc(C)[nH]n1)C2 (centres undefined)	n
COc1cccc(C(=O)N2CCc3c([nH]c4ccccc34)C2c2cccnc2)c1 (centres undefined)	-107
C[C@@H]1CN([C@@H](C)CO)C(=O)c2cc(NC(=O)Nc3ccc4c(c3)OCO4)ccc2O[C@@H](C)CCCCO[C@@H]1CN(C)S(=O)(=O)c1ccccc1	n
O=c1[nH]nc(Cc2c[nH]c3ccccc23)n1CCc1ccccc1F	n
COc1ccccc1C(=O)Nc1ccc2c3c(cccc13)CC2	-102
OC1(C(F)(F)F)CC(c2cc3ccccc3o2)=NN1 (centres undefined)	n
CC(C)c1nccc(CN(C)Cc2cnn(-c3ccccc3)c2)n1	n
O=C(c1ccn[nH]1)N1CC[C@H]2CN(Cc3ccccc3)S(=O)(=O)[C@@H]2CC1	n
Fc1ccc(C2Nc3ccccc3C3OCCCC23)cc1 (centres undefined)	n
C=CCN1C[C@H]2CN(Cc3ccccn3)CCC[C@@]2(C(=O)OCC)C1	n
CC(C)C[C@H]1CN(C(=O)c2coc3ccccc23)CC[C@@]1(C)O	n
C#C[C@]1(O)CCC2C3CCC4=C(CCC(=O)C4)C3CC[C@@]21C (some centres undefined)	-80.0
Cc1oc(C2CCN(S(=O)(=O)c3ccccc3F)CC2)nc1C(=O)N1CCCC1	n
CN(C)C(=O)CC1CC2(CCN(S(=O)(=O)C3CC3)CC2)c2ccccc21 (centres undefined)	n
O=C(Cn1ncc2c(N3CCCCCC3)ncnc21)NCc1ccccc1Cl	n
O=C(NCc1ccccn1)C1CCCN(C2CCN(C(=O)c3ccon3)CC2)C1 (centres undefined)	n
Cc1ccccc1CNC1=NCCNC12CCN(S(=O)(=O)c1ccc3c(c1)CCCC3)CC2	n
CCc1[nH]c2ccc(CNC(=O)CCc3nncn3C)cc2c1C	n
O=C(Cc1ccc(F)cc1)N1CCC2(CC1)COCCN(c1ncccn1)C2	n
COc1cc(CCC(=O)N2CCC3(CC2)Nc2ccccc2-n2cccc23)cc(OC)c1OC	n
Cc1ccc2[nH]c(-c3nc(CCN(C)C(=O)c4cccn4C)no3)cc2c1	n
COCCN1C(=O)CCc2cc(NS(=O)(=O)c3ccc4c(c3)OCCO4)ccc21	n
CC(C)Cc1noc(C(C)NC(=O)c2cnn3ccccc23)n1 (centres undefined)	n
COCCNCc1cc2c(C)nn(-c3ccccc3)c2[nH]c1=O	n
CCc1nc([C@H]2CN(C)C[C@@H]2C(=O)N2CCNC(=O)CC2)c(C)[nH]1	n
Cc1cc(=O)[nH]c(SC(C)C(=O)N2CCn3cncc3C2)n1 (centres undefined)	n
Cc1cc(Cl)ccc1OCCCC(=O)N1CCN(C)CC1	n
CC(C)(C)CN1CC2CN(S(=O)(=O)c3ccccc3)CC21 (centres undefined)	n
CCc1cccc(NC(=O)Cn2c(=O)cc(C(=O)N3CCCCC3)c3ccccc32)c1	n
Cc1cccc(NC(=O)C(=O)NCCc2csc(-c3ccc(C(F)(F)F)cc3)n2)c1	n
